Calb FLC – affects C. albicans growth with fluconazole. C. albicans CaCi-2 (fluconazole-resistant clinical isolate) + fluconazole, Alamar Blue growth, 48 h. growth inhibition, % (no concentration beside the values). 0.57% of 300,000 active;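 active = growth inhibition above about 58% in most replicates, limit read from the data, passing the limit was not always enough; inconclusive = exactly half the replicates above a set limit; inactive = most replicates below a set limit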;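 also: all wells also contain fluconazole at 8 µg/ml as a sub-toxic cotreatment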
Rin1 Abl inh – blocks binding of human Rin1 to Abl; P00519+Q13671; AID 588664; inhibition, % at 7.35 µM; TR-FRET Rin1/Abl binding, biochemical; 0.4% of 360,000 active; in the data active = inhibition above about 5%, passing the limit was not always enough
Target sequence (P00519 whole entry, looked up): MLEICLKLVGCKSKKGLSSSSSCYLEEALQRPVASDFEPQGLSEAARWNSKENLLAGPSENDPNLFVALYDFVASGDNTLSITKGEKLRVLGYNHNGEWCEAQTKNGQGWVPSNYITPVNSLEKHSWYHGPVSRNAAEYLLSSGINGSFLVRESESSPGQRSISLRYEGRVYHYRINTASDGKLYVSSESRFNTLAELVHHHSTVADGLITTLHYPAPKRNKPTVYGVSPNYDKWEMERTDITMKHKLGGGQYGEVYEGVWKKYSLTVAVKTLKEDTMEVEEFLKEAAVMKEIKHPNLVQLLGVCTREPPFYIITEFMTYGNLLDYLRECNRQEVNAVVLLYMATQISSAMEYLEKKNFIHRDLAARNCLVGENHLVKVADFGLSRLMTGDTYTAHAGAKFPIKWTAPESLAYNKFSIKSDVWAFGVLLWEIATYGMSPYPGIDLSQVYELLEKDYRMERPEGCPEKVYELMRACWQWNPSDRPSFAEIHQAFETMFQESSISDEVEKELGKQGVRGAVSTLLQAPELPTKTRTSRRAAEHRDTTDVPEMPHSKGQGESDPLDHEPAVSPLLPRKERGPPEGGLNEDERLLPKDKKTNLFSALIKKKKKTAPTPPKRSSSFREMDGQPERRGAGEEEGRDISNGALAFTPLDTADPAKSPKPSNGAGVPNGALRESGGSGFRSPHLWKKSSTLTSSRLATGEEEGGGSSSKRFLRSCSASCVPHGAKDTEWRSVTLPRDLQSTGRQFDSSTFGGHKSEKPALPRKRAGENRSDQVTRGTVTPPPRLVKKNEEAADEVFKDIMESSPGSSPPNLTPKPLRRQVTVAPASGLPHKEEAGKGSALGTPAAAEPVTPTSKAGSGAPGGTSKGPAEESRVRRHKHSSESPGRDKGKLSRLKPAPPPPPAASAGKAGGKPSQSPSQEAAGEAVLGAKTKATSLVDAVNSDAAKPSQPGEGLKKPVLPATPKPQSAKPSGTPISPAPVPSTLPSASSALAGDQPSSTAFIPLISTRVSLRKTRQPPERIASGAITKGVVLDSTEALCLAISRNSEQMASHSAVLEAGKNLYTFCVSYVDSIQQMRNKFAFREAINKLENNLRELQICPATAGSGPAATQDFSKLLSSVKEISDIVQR
Target sequence (Q13671 whole entry, looked up): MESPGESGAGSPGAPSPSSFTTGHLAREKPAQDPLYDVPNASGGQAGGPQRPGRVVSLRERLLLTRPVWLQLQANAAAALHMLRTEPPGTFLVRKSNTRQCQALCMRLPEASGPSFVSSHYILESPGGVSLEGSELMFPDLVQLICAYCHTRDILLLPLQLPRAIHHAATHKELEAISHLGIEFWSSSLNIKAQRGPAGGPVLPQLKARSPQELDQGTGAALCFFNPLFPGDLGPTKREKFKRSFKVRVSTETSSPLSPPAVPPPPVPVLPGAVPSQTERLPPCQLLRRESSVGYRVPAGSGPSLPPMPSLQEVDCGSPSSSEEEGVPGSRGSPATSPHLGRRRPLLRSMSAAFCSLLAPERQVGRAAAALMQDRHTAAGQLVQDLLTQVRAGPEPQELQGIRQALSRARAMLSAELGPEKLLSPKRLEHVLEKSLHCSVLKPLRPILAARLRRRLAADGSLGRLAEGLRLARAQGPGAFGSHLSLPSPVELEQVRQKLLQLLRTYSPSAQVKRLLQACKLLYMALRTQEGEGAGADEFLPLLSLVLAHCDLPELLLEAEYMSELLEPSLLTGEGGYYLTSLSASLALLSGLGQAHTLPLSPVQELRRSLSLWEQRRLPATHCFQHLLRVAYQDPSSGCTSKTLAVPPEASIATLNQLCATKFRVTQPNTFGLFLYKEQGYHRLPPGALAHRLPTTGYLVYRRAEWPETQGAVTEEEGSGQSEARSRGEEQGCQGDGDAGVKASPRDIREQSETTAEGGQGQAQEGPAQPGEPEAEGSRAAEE
PfM18AAP inh-1 – blocks P. falciparum M18 aspartyl aminopeptidase; 1.2% of 290,000 active; AID 1822; recombinant PfM18AAP, H-Glu-NHMec fluorogenic cleavage; inhibition, % at 7.35 µM;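 active = inhibition above the campaign mean inhibition over all tested compounds plus 3 SD, cut at about 28% in these data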
CTSL1 counter-1 – counter-screen for PFM18AAP inhibitors: inhibitors of F. hepatica cathepsin L1 | AID 1906 | recombinant F. hepatica cathepsin L1, Z-Leu-Arg-MCA fluorescence | 0.49% of 300,000 active | inhibition, % at 5.96 µM;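 active = inhibition above the mean of all tested compounds plus 3 SD, set per screening campaign, cut at about 17% in these data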
PfM18AAP inh-2 – confirmation of Plasmodium falciparum M18 aspartyl aminopeptidase inhibitors; inhibition, % at 7.35 µM; shares compounds with PfM18AAP inh-1; AID 2170; 28% of 2,400 active; recombinant PfM18AAP, H-Glu-NHMec fluorogenic cleavage;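 active = mean inhibition over replicate wells above the hit cutoff set for the earlier primary screen, cut at about 29% in these data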
CTSL1 counter-2 – Cathepsin L (human) inhibition, confirmation; 2,400 tested, under 10 active; shares compounds with PfM18AAP inh-1; purified cathepsin L1, Z-Leu-Arg-MCA fluorescence; inhibition, % at 5.96 µM;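 active = average inhibition across replicates above the hit cutoff set in the earlier primary screen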
Hits are given with their value; . = inactive; ? = inconclusive; / = no result given. Only some compounds are listed: those with a hit (about 2.1% of all), similar ones and a draw of the others.

SMILES	Calb FLC	Rin1 Abl inh	PfM18AAP inh-1	CTSL1 counter-1	PfM18AAP inh-2	CTSL1 counter-2
Cc1ccc(S(=O)(=O)NCC2CCC(C(=O)N3CCN(C)CC3)CC2)cc1 (centres undefined)	.	.	.	.	/	/
CC1(c2nnc(-c3ccc(Cl)cc3)o2)CC(c2ccncc2)=NO1 (centres undefined)	.	.	/	.	/	/
CC(=O)c1ccc(OCC(=O)NC(=O)NC2CCCCC2)cc1	.	.	.	.	/	/
Cc1ccc(CN2CCN(/N=C/c3ccc(C(=O)O)cc3)CC2)cc1	.	.	.	.	/	/
CCN1/C(=C/C=C/C=C/C=C/c2sc3ccccc3[n+]2CC)Sc2ccccc21	.	.	40	.	.	.
CC1=C(C(=O)O)N2C(=O)C(NC(=O)c3ccccc3Cl)C2SC1 (centres undefined)	.	.	34	.	.	.
OCCn1c(-c2ccc3c(c2)OCO3)csc1=Nc1ccccc1	.	.	37	.	.	.
COC(=O)C(CCSC)NC(=O)c1cc2c(n(-c3ccccc3)c1=O)CC(C)(C)CC2=O (centres undefined)	.	.	.	.	/	/
N/C(=N\C(=S)Nc1ccccc1)c1ccccc1	.	.	.	.	/	/
Cc1c(Cl)cccc1NC(=O)N1CCN(C(=O)c2ccco2)CC1	.	.	.	.	/	/
O=C(Nc1cccc(C(=O)NC2CC2)c1)c1ccccc1	/	.	/	/	/	/
Cc1cccc(-n2c(=O)c3ccccc3n3c(=S)[nH]nc23)c1C	.	.	40	.	.	.
Cc1ccc(NC(=O)NNC(=O)c2cccs2)cc1	.	.	51	.	.	.
Cc1cc(C)nc(SCNC(=O)c2ccc(Cl)cc2)n1	.	.	51	.	.	.
O=C(CSc1nc2ccccc2c(=O)[nH]1)c1ccc(O)cc1O	.	.	.	/	/	/
COCCCn1c(=O)c2ccccc2n2c(=S)[nH]nc12	.	.	35	.	.	.
O=C(CSc1nc2ccccc2n1CCc1ccccc1)c1ccc(O)c(O)c1	/	.	44	/	.	.
N#CC1=C(N)Oc2cc(N)ccc2C1c1cccnc1 (centres undefined)	.	.	.	.	/	/
C=CCc1c(C)nc(-c2ccccc2)nc1N/N=C/c1ccccc1	.	.	.	.	/	/
CC(C)(C)C1CCc2c(C(=O)NNC(=O)CCCC(=O)O)csc2C1 (centres undefined)	.	.	.	.	/	/
Cc1ccc(NC(=O)C(C)OC(=O)COc2cccc(C(F)(F)F)c2)cc1 (centres undefined)	/	.	/	/	/	/
COc1cc(/C=C/C(=O)O)cc(S(=O)(=O)Nc2ccc3nc(C)sc3c2)c1OC	.	.	38	.	.	.
CCN1/C(=C/c2cc[n+](CCCS(=O)(=O)[O-])c3ccccc23)Sc2ccccc21	.	.	33	.	.	.
CSc1ccc(C(=S)N2CCN(Cc3ccccc3)CC2)cc1	.	.	41	.	.	.
Cc1ccc(S(=O)(=O)N2CC=C(c3ccc(F)cc3)CC2)cc1	.	.	76	.	.	.
SMILES	Calb FLC	Rin1 Abl inh	PfM18AAP inh-1	CTSL1 counter-1	PfM18AAP inh-2	CTSL1 counter-2
CCn1c2ccccc2n2c(=O)c(=O)n(CC(=O)N3CCN(c4ccccc4OC)CC3)nc12	.	/	.	.	/	/
C=C(C)c1cccc(C(C)(C)NC(=O)NNC(=O)c2ccccc2O)c1	.	.	40	.	.	.
O=S1(=O)N=C(Nc2nncs2)c2ccccc21	.	.	41	.	51	.
COc1ccc(S(=O)(=O)Cc2ccc(C(=O)NC3CCCCCC3)o2)cc1	.	.	.	.	/	/
COc1cccc(NC2SC(=O)N(c3ccccc3)C2=O)c1 (centres undefined)	.	.	35	.	.	.
CCC/C=N/Nc1nnc(Cc2ccc(OC)c(OC)c2)c(=O)[nH]1	.	.	32	.	.	.
COc1ccc(OC)c(CCNC(=O)Cn2sc3nc(C)cc(C)c3c2=O)c1	.	/	51	.	.	.
COc1cc2ncc(S(=O)(=O)c3ccccc3)c(N3CCC4(CC3)OCCO4)c2cc1OC	.	.	.	.	/	/
O=C(Nc1ccc(N2CCN(C(=O)c3ccccc3F)CC2)cc1)c1ncn[nH]1	.	.	39	.	.	.
COc1ccc(OC)c(Nc2nc(=O)c3cccnc3s2)c1	/	.	54	/	.	.
CC(=O)C1=C(C)Nc2ncnn2C1c1cccc(Br)c1 (centres undefined)	/	.	.	.	/	/
O=C(NN=C1CCC(=NNC(=O)c2ccccn2)CC1)c1ccccn1	/	.	32	/	.	.
CSc1cccc(NC(=O)/C=C/c2ccccc2)c1	.	.	.	.	/	/
Cc1c(O)ccoc1=O	.	.	.	.	/	/
O=C(CSc1nc2ccccc2s1)NNC(=O)Nc1ccc(Cl)c(Cl)c1	.	.	52	.	.	.
CCN(C(=O)COC(=O)c1ccc(C)c(S(=O)(=O)N2CCOCC2)c1)C1CCS(=O)(=O)C1 (centres undefined)	.	.	/	.	/	/
O=C(CN1CCOc2ccccc21)NCc1ccco1	.	.	.	.	/	/
Cc1cc(Br)c(NC(=O)COC(=O)CC2CC3CCC2C3)c(Br)c1 (centres undefined)	/	.	/	/	/	/
COc1ccccc1C=NN1C(=O)CSC1=S	/	.	/	/	/	/
CCN1/C(=C2\C(=O)N(C)C(=S)N2C)C=Cc2cc(C)ccc21	.	.	34	.	.	.
COc1cccc(C(=O)NC(=S)Nc2ccc(N(C)C)cc2)c1	.	.	.	.	/	/
CNC(=O)C1CCN(S(=O)(=O)c2c(C)noc2/C=C/c2ccccc2F)CC1	.	.	.	.	/	/
O=C(NCCc1ccc(Cl)cc1)c1cc(=O)[nH]c2ccccc12	.	.	.	.	/	/
CCOC(=O)c1c(C2COc3ccccc3O2)csc1N (centres undefined)	.	.	60	.	.	.
N#Cc1c(Nc2ccccc2C(F)(F)F)s[nH]c1=O	.	.	36	.	.	.
SMILES	Calb FLC	Rin1 Abl inh	PfM18AAP inh-1	CTSL1 counter-1	PfM18AAP inh-2	CTSL1 counter-2
N#CC1=C(N)Nc2ncnn2C1c1ccccc1 (centres undefined)	.	/	38	.	.	.
O=C(NC1CCN(S(=O)(=O)c2cccc(Cl)c2)CC1)C1CCCCC1	.	.	.	.	/	/
CCOC(=O)c1cccc(OC(=O)CCNC(=O)c2ccc(Cl)cc2)c1	/	.	/	/	/	/
Cc1cc(C)cc(C(=O)NCC(=O)OCC(=O)c2c(N)n(C)c(=O)n(C)c2=O)c1	/	.	/	/	/	/
CC(=O)Nc1ccc(S(=O)(=O)N2CCC(C(=O)O)CC2)cc1	.	.	.	.	/	/
CN(C)/C=C(/C(=O)c1ccc(Cl)cc1)n1cncn1	.	.	40	.	.	.
Cc1cc2oc(=O)cc(-c3cc4ccccc4o3)c2cc1O	.	.	58	.	.	.
COC(=O)c1cc(NC(=O)CN(C)Cc2ccccc2)cc(C(=O)OC)c1	.	.	.	.	/	/
OCCN1CCN(C(=S)c2ccc(Cl)cc2)CC1	.	.	43	.	.	.
CC1CCC/C(=N/Nc2nc3ccccc3s2)C1 (centres undefined)	.	.	39	.	.	.
CC(C)[C@H](NC(=O)[C@@H]1Cc2c([nH]c3ccccc23)C2c3ccccc3C(=O)N21)C(=O)N1CCC[C@H]1C(=O)O (some centres undefined)	/	.	/	/	/	/
NC(=S)N/N=C/c1coc2ccc(O)cc2c1=O	.	.	69	.	42	.

Source: PubChem (several laboratories)
